# PostGolgi yeast: growth inhibition of a yeast mutant, post-Golgi transport screen | AID 739 | post-Golgi transport phenotypic cell assay | inhibition, % at 10 µM | 0.9% of 98,000 active;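 further: yeast cells grown in 1536-well plates; yeast grown about 18 h at 30C before absorbance read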
# PostGolgi ctrl: inhibits growth of the yeast control strain; efflux-deficient yeast background strain, growth absorbance A615, 16 h; inhibition, % at 10 µM; 5% of 98,000 active
# CYP2C9 activ: increases human cytochrome P450 2C9 activity | P11712 | recombinant CYP2C9, luciferin-H conversion, luminescence; active compounds read high; factor 1 = untreated enzyme, 0 = blocked | activation factor at 5 µM | 1.4% of 96,000 active;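 active means activation factor of 2 or more for CYP2C9 at a 5 µM dose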
# Target sequence (P11712 whole entry, looked up): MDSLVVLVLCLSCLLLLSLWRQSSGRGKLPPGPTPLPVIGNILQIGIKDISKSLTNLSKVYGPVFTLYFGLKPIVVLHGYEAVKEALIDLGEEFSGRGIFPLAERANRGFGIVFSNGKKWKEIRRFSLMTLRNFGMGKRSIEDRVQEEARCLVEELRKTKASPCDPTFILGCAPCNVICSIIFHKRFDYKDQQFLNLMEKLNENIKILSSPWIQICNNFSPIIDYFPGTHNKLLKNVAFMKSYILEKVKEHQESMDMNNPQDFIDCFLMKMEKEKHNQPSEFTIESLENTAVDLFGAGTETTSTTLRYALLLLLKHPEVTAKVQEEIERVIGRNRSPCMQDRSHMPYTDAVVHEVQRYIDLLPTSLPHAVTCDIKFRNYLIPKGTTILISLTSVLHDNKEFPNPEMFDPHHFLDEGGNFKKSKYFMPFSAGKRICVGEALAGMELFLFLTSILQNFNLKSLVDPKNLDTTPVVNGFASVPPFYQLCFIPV
# CYP2C19 inh: human CYP2C19 inhibition | CYP2C19 Supersomes, luciferin-H EGE luminescence, 30 min | 21% of 96,000 active | AID 778 | inhibition, % at 5 µM | P33261;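 active means CYP2C19 inhibition above a set limit at 5 µM in the primary screen, cut at about 50% in these data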
# CYP2C19 act: activators of human cytochrome P450 2C19; P33261; recombinant CYP2C19, luciferin-H EGE luminescence; active compounds read high; 0 = fully inhibited enzyme, 1 = untreated enzyme; 96,000 tested, under 10 active; AID 1025; activation factor at 5 µM;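 active means activation factor of at least 2 at 5 µM in the primary screen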
# CYP2C9 inh: blocks human cytochrome P450 2C9; inhibition, % at 5 µM; P11712; 20% of 96,000 active; CYP2C9 Supersomes, luciferin-H conversion, luminescence;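 active means blocking of liver enzyme CYP2C9 beyond about 50% at 5 µM, limit read from the data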
# Numbers stand for hits; n = inactive. Shown are actives, neighbours in structure and some others; about 32% of the full set was active somewhere. Unless noted, no stated cut-off is given here; in the data, active means inhibition above about 30%; inactive means the rest.
SMILES,PostGolgi yeast,PostGolgi ctrl,CYP2C9 activ,CYP2C19 inh,CYP2C19 act,CYP2C9 inh
COc1ccc(/C=N/NC(=O)CC(=O)NCCc2ccccc2)cc1OC,n,n,n,n,n,n
Cc1cc(NS(=O)(=O)c2ccc(CC(C)C)cc2)no1,n,n,n,72,n,90
Cc1cccn2c(=O)c3cc(C(=O)NCCCn4ccnc4)n(C)c3nc12,n,n,n,n,n,60.5
COc1ccc(C(C(=O)NC2CCCC2)N(CCN(C)C)C(=O)c2snc(C(N)=O)c2N)cc1 (configuration not stated),n,n,n,n,n,n
O=C(Cc1ccsc1-c1ccccc1)NO,n,n,n,n,n,n
COC(=O)c1ccc(COc2nc(C)cc(C)c2C#N)o1,n,n,n,70.4,n,n
Cc1ccc(/C=N/n2c(-c3cccs3)n[nH]c2=S)cc1,n,33.3,n,n,n,n
O=C(CN1CCN(c2ncccn2)CC1)N(Cc1ccccc1)c1ccc(F)cc1,n,n,n,61,n,50
Cc1ccc(/C=C/C2=Cc3c(sc(NC(=O)CSc4n[nH]c(N)n4)c3C#N)C(C)(C)C2)o1,n,n,n,n,n,91
COc1cccc(/C=N/NC(=O)C(=O)NCc2ccco2)c1O,n,n,n,n,n,n
COc1cc(SC)ccc1C(=O)Nc1ccon1,n,31,n,n,n,n
Cc1ccc2c(COC(=O)C3=COCCO3)cc(=O)oc2c1,n,n,n,n,n,n
O=C(Nc1ccc2nsnc2c1)NC1CCCCC1,n,n,n,n,n,n
O=C(CCN1C(=O)C2C3C=CC(C3)C2C1=O)NC1CCCc2ccccc21 (configuration not stated),n,n,n,n,n,n
CC(C)c1ccc(C2C3CSCC=C3C(C#N)=C(N)C2(C#N)C#N)cc1 (configuration not stated),74.5,n,n,67.3,n,100.2
COc1ccc2c(c1)-c1ccccc1S(=O)(=O)N2C,n,n,n,n,n,n
O=C(Cc1c(C(=O)O)[nH]c2ccccc12)Nc1ccc2c(c1)OCO2,n,n,n,n,n,n
O=C(Nc1nccs1)C1CCN(S(=O)(=O)c2cnc[nH]2)CC1,n,n,n,n,n,86
Cc1ccc(-c2nnc(CSc3nnc(C)s3)o2)cc1,n,n,n,n,n,n
O=c1c2ccccc2nc(-c2ccccc2)n1CCCn1ccnc1,n,n,n,72,n,70
CN(c1ccc(C(=O)N2CCOCC2)cc1[N+](=O)[O-])C1CCCCC1,n,n,n,n,n,n
CCCCCCn1c(NCC)nc2c1c(=O)n(C)c(=O)n2C,n,n,2.8,n,n,n
CCN(CC)CCNC(=O)CCn1c(=S)[nH]c2cc3c(cc2c1=O)OCO3,n,n,n,n,n,n
O=C(Nc1nc(-c2ccccc2)ns1)c1cccs1,n,n,n,n,n,n
CCOc1ccc(N/C=C/C(=O)c2ccc(C)cc2)c([N+](=O)[O-])c1,n,n,n,n,n,n
SMILES,PostGolgi yeast,PostGolgi ctrl,CYP2C9 activ,CYP2C19 inh,CYP2C19 act,CYP2C9 inh
Clc1ccc2c(c1)C1OCCC1C(c1ccco1)N2 (configuration not stated),n,n,n,n,n,n
Cc1ccnc(SCC(=O)O)n1,n,n,n,n,n,n
CC1=C(C(=O)Nc2ccccc2C)C(c2ccc(C)o2)n2c(s/c(=C/c3ccccc3)c2=O)=N1 (configuration not stated),n,n,n,n,n,n
C=CCn1c(=O)c2ccccc2n2c(SCc3csc(-c4ccccc4)n3)nnc12,n,n,n,n,n,n
O=C(CSc1nnc2ccccn12)c1ccc(OC(F)F)cc1OC(F)F,n,n,n,76.5,n,n
COc1ccc(N(C(=O)Nc2ccc(Cl)cc2)C2=NCCC2)cc1,n,n,n,n,n,54
CC1CCCCC1NC(=O)COC(=O)c1ccc(N(C)C)cc1 (configuration not stated),n,n,n,91.3,n,n
CCn1c(SC(C)C(=O)OC)nnc1-c1c[nH]c2ccccc12 (configuration not stated),n,n,n,66,n,n
COc1ccc(CN(C(=O)c2nsc(Cl)c2Cl)C(C(=O)NC2CCCCC2)c2ccc(OC)cc2)cc1 (configuration not stated),n,n,n,51.4,n,57.7
Cc1ccc(C(=O)Nc2ccc3cn[nH]c3c2)cc1S(=O)(=O)N1CCCCC1,n,n,n,n,n,92
CCn1c(SCC(=O)Nc2sc(C)c(C)c2C#N)nnc1C(C)C,n,n,n,98,n,91
CCCOC(=O)c1ccc(OC(=O)c2ccco2)cc1,n,n,2,n,n,n
CN(C)/C=N/c1cnc(C(=O)c2ccc(Cl)cc2)n1C,n,n,n,59.7,n,n
O=C1CC(N2CCC(O)(c3ccc(Cl)cc3)CC2)C(=O)N1Cc1ccc(N2CCCC2=O)cc1 (configuration not stated),n,n,n,80,n,n
COc1ccc(C2CC(=O)N3CN(c4ccc(C)c(Cl)c4)CSC3=C2C#N)cc1 (configuration not stated),n,n,n,77,n,98
COc1ccc(N2CCN(Cc3nc(N)nc(N4CCCc5ccccc54)n3)CC2)cc1,n,n,n,n,n,n
CCN(c1ccc2c(c1)OCO2)S(=O)(=O)c1cc(Br)cc2c1N(C(C)=O)CC2,n,n,n,56,n,n
O=C1C=C(NCC2CCCO2)CC(c2ccccc2)C1 (configuration not stated),n,n,n,73,n,n
Cc1ccc(-c2nnc(N3CCN(C(=O)CN4CCOCC4)CC3)c3ccccc23)cc1,n,n,n,n,n,n
CCn1c(SCC(=O)c2ccc(Cl)cc2)nnc1-c1cccs1,n,n,n,70,n,n
Cc1ccccc1OC(=O)n1c(=S)oc2cc(Cl)ccc21,n,n,n,n,n,n
COCc1cc(C)nc(SCC(=O)Nc2cccc3cccnc23)c1C#N,n,n,n,n,n,n
Nc1nonc1C(=Nc1ccccc1)NO,n,n,n,n,n,n
CCc1ccc2[nH]c(=O)c(C(c3nnnn3CC3CCCO3)N3CCN4CCCC4C3)cc2c1 (configuration not stated),n,30,n,n,n,n
Cc1nnc(SCc2ccc(F)cc2)s1,n,n,n,n,n,n
Cc1[nH]n(-c2ccccc2)c(=O)c1CCOC(=O)c1cccc(C(F)(F)F)c1,n,n,n,78,n,n
CN(C)CCC(O)(c1ccccc1)c1ccccc1,n,n,n,n,n,n
Nc1nc(SCC(=O)Nc2ccccc2Sc2ccc(Cl)cc2)n[nH]1,n,n,n,100.4,n,98.8
O=C(N/N=C/c1ccc(O)cc1)c1ccc(COc2cc(Cl)ccc2Cl)o1,n,n,n,n,n,n
COC(=O)CSc1nc(-c2cccs2)ccc1C#N,n,n,n,n,n,n

# Screening data from PubChem BioAssay.
